Hits are enriched below; roughly 11% of the tested compounds scored in any of these assays.
NIH3T3 tox: Cytotoxic Profiling in NIH 3T3 Cell Line of Diverse Libraries Using Quantitative High-Throughput Screening; NIH 3T3 viability, CellTiter-Glo ATP luminescence, 48-72 h; Potency, µM (doses to about 96.7 µM), most hits filed as inhibitors; 4.3% of 94,000 active; note: nearly all actives have a fitted effect of over 55% in size
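NIH 3T3 cells at 400 cells/well received 23 nL of compound by pintool and were incubated 48 or 72 h at 37 °C. Viability was read as ATP-coupled CellTiter-Glo luminescence.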
hNpr1 antagonist: Natriuretic polypeptide receptor (hNpr1) antagonism - Primary qHTS. Potency, µM (doses to about 46.3 µM), usual class: inhibitors. HEK293 hNpr1 GloSensor cGMP, ANP-stimulated luminescence. Atrial natriuretic peptide receptor 1 (Homo sapiens), P16066. 1.6% of 76,000 active. AID 1347048, 2019; calls by dose curve; note: nearly all actives have a fitted effect of over 60% in size
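HEK293 cells stably expressing human Npr1 and cGMP GloSensor pGS-40F, loaded 2 h with 2% GloSensor reagent, given compound 30 min at room temperature. Luminescence read before and 20 min after 0.1 nM hNppA.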
Luciferase inh: Firefly luciferase inhibition profiling of diverse chemical library using quantitative high-throughput screening; purified P. pyralis luciferase, luminescence, biochemical; Potency, µM (series often up to 115 µM), actives largely listed as inhibitors; 2.5% of 76,000 active; AID 1347043, 2019; note: nearly all actives have a fitted effect of over 65% in size
Target sequence (P08659 whole entry, looked up): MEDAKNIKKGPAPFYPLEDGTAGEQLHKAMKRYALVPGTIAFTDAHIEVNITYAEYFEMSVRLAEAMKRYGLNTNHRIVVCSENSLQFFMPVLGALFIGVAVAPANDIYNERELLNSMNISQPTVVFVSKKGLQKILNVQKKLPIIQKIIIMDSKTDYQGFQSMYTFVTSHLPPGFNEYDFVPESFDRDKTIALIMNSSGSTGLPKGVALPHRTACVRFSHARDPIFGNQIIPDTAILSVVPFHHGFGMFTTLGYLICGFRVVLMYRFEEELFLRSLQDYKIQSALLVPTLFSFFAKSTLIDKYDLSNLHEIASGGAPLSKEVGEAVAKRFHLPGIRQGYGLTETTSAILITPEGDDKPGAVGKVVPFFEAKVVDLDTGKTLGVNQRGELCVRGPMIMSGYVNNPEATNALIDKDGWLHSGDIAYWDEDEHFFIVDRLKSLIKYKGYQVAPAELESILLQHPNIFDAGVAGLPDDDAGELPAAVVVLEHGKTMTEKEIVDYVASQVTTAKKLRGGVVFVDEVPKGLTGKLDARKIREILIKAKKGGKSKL
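Purified P. pyralis luciferase (10nM final) in 50mM Tris acetate pH 7.5, 10mM Mg acetate, 0.01% Tween-20, 0.05% BSA with 10uM D-luciferin and 10uM ATP. Compounds titrated qHTS. Luminescence imaged on CCD.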
HEK cytotox: Cytotoxic Profiling in HEK 293 Cell Line of Diverse Libraries Using Quantitative High-Throughput Screening | Potency, µM (highest dose often 115 µM), most hits filed as inhibitors | 6.6% of 94,000 active | HEK 293 viability, ATP luminescence (CellTiter-Glo), 48-72 h; note: nearly all actives have a fitted effect of over 60% in size
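Cytotoxicity was scored by loss of ATP-coupled luminescence (CellTiter-Glo) in HEK 293 cells. Compound treatment ran 48 or 72 hr at 37 degree Celsius, 5% CO2, 95% humidity.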
Hits are given with their value; 0 = inactive; ? = inconclusive; - = not tested or not shown. Unless noted, calls come from the whole dose curve; as a rule, active = well fitted curve in the direction sought with a large enough effect; inconclusive = small, poorly fitted or top-dose-only effect, or another doubt; inactive = no such curve, though single readings can be large; an effect the other way counts as inactive or inconclusive.

SMILES	NIH3T3 tox	hNpr1 antagonist	Luciferase inh	HEK cytotox
O=C(Nc1ccc([C@@H](O)[C@H]2COCC(=O)N2Cc2ccc(C(F)(F)F)cc2)cc1)C1CCCCC1	?	0	0	?
CC(C)c1noc(-c2cn(C3CCN(C(=O)c4cccc5[nH]ccc45)CC3)nn2)n1	0	0	0	45µM
Cc1ccc(NC(=O)Cn2c(-c3ccccc3)nc(C)cc2=O)cc1	?	0	0	?
CSc1ccc(-c2cccc(CN3CCC(N[S+](=O)([O-])c4cccc(C(F)(F)F)c4)CC3)c2)cc1	10µM	-	-	13µM
COCCN1CCCCCC(O)c2cc(C(=O)N(C)Cc3ccc(N4CCCCC4)cc3)ccc21 (configuration not stated)	40µM	0	0	?
OC(c1nc(Nc2cccc(F)c2)n[nH]1)C1CC1 (configuration not stated)	112µM	0	?	0
Cc1ccccc1CCC1CCCN(S(=O)(=O)c2cccnc2)C1 (configuration not stated)	?	0	0	?
O=C(CNC(=O)c1cccc(-c2ccc(C(F)(F)F)cc2)c1)NCc1ccc2c(c1)OCO2	0	-	-	?
O=C1c2cnc(-c3cc4ccccc4o3)nc2OCCN1CC1CC1	?	1.4µM	?	?
O=C(c1cccc(Cl)c1)N1CCCC(C(=O)N2CCCC2c2nc3ccncc3[nH]2)C1 (configuration not stated)	0	-	-	0
Cn1c(C(=O)NCCc2ccccn2)nc2nc(-c3ccccc3)c(Cl)cc21	?	0	45µM	?
COc1ccc(-c2cccc(C(=O)N3CCC(NC(=O)c4ccccc4OC)CC3)c2)nn1	0	-	-	28.2µM
O=c1cc(N2CCOCC2)oc2c(-c3ccncc3)nccc12	22.4µM	0	0	?
O=C1c2cnc(-c3cccc(O)c3)nc2OCCN1c1cccc(C(F)(F)F)c1	?	0	0	?
Cc1noc(-c2ccc(OC3CN(C(=O)c4sccc4C)C3)cc2)n1	?	?	0	?
Cc1nn(-c2ccc(C(F)(F)F)cc2)c(C)c1[C@@H]1C=C[C@@H](NC(=O)c2cccnc2)C1	28.2µM	0	?	?
CC1CCN(C(=O)c2cc3n(n2)CC(c2ccc(Cl)cc2)OC3)CC1 (configuration not stated)	39.8µM	?	0	?
Cn1c(=O)c2ccnn2c2ccc(C(=O)NC3CCCC3)cc21	0	0	0	0
O=C(NCc1ccc(Cl)cc1)c1cc(-c2ccc(Cl)cc2Cl)c2nncn2n1	35.5µM	-	-	?
CC(C)c1ccc(CN2CCC3(CC2)OC(=O)N(Cc2ncccn2)C3(C)c2ccccc2)cc1 (configuration not stated)	?	0	0	40µM
CCn1cc(-c2cc3c(cn2)CN(Cc2ccncc2)CCN3)cn1	0	0	?	?
Cc1nn(-c2ccccc2)c2c1C(C)N(CC1CN(C(=O)c3ccc4c(c3)OCO4)C1)C2=O (configuration not stated)	20µM	-	-	?
O=C(Cc1cccnc1)N1CCCC(CN2CCCC2)CC1 (configuration not stated)	0	-	-	0
O=C1Nc2ccccc2C2(CCN(C(=O)OCc3ccccc3)C2)O1 (configuration not stated)	?	0	0	?
C=CCC1(CO)CCCN(Cc2cc(C3CCCCC3)no2)C1 (configuration not stated)	?	0	0	39.8µM
SMILES	NIH3T3 tox	hNpr1 antagonist	Luciferase inh	HEK cytotox
COCC(=O)Nc1ccc(-c2noc([C@@H]3CCCN3C)n2)cn1	0	0	?	0
O=S(=O)(c1ccc(F)cc1)N1CCc2nnc(C3CC3)n2CC1	0	-	-	0
O=C(Nc1ccc(Oc2ccccc2)cc1)N[C@H]1CO[C@H]2[C@@H]1OC[C@@H]2n1nnnc1Oc1ccccc1	?	0	0	?
OC(c1nc(Nc2cccc(Cl)c2)n[nH]1)C1CC1 (configuration not stated)	?	0	45µM	0
Cc1cc(=O)n(CC(=O)NCc2ccccc2Br)c(N2CCc3ccccc3C2)n1	?	0	0	39.8µM
Cc1ccc(C(=O)N2CCCC(C(=O)N3CCCC(c4nc5ccncc5[nH]4)C3)C2)cc1 (configuration not stated)	0	-	-	0
COc1ccc(C(=O)NCC(=O)N2CCCCCCNC(=O)CC2c2ccccc2)c(OC)n1 (configuration not stated)	0	0	0	0
NC(=O)c1cccc(-c2ncc3c(n2)OCCN(c2ccccc2)C3=O)c1	?	0	44.7µM	?
Cc1noc(-c2ccc3c(c2)OCO3)c1C(=O)NCCCCc1ccccc1	?	0	0	?
COc1ccc(-c2cn3cc(C(=O)N4CCN(C(C)=O)CC4)nc3s2)cc1	0	-	-	0
CCC(=O)N1CCc2c(C(=O)NCc3cccnc3)cccc21	0	0	0	0
COCC(=O)N1CCN(c2nccc(Nc3ccccc3Cl)n2)CC1	?	-	-	0
CCC1(N2CCN(S(=O)(=O)c3ccc4c(c3)CCCC4)CC2)CCN(C(=O)NC)C1 (configuration not stated)	0	0	0	?
COc1cccc(C(=O)N(C)Cc2ccc(-c3ccccc3)cc2)c1	?	0	0	71µM
COc1ccc(-c2cc(N3CCCC(NC(=O)c4ccc5cc[nH]c5c4)C3)n[nH]2)cc1 (configuration not stated)	?	?	11µM	?
Cc1nn(-c2ccccc2)c2c1C(C1CC1)N(C1CN(C(=O)Nc3ccc(Cl)cc3)C1)C2=O (configuration not stated)	0	-	-	0
O=C(C1CCCC1)N1CC2(CCCN(CC3CC3)C2)Cc2ccccc21 (configuration not stated)	0	-	-	?
Cc1noc(C)c1-c1cc2c(cc(C)n2C)c(Nc2ccncn2)n1	20µM	0	0	?
CC1Oc2ccc(NS(=O)(=O)c3ccc(F)cc3)cc2CN(Cc2ccc(F)cc2)C1=O (configuration not stated)	?	0	0	44.7µM
O=C(Cc1ccccc1)NCc1ccnc2[nH]ccc12	0	0	35.5µM	0
Clc1cccc(CN2CC[C@H](c3nc4ccccc4s3)C2)c1	?	0	50µM	100µM
Cc1cccc(-c2nocc2CCC(=O)NC(C)c2ccc(F)cc2)c1 (configuration not stated)	?	0	0	?
COc1cccc(-c2cc(C(=O)Nc3cccc(C(F)(F)F)c3)c3cnn(C)c3n2)c1	?	-	-	31.6µM
O=C(NCc1cccc(C(F)(F)F)c1)c1cn2cc(-c3ccc(F)cc3)sc2n1	40µM	-	-	?
CC(C)(C)C(=O)NC1CCCc2c1[nH]c1ccc(F)cc21 (configuration not stated)	?	0	0	45µM
COCCCn1c(=O)c(C(=O)NCCc2ccc(F)cc2)nc2cccnc21	0	-	-	0
COc1ccc(-c2ccc3ncc(Nc4ccnc(N5CCOCC5)c4)n3n2)cc1OC	44.7µM	0	?	?
Cc1ccccc1-c1cc(-c2ccc(=O)[nH]c2)c2cncn2c1	25µM	0	0	71µM

Assay outcomes as filed in PubChem.
